From PubChem BioAssay
TrxR1 substrate: rat thioredoxin reductase 1 substrate activity | O89049 | purified TrxR1 substrate turnover, NADPH consumption readout | Potency, µM (highest dose often 114 µM), for inactives: at the highest dose activity change, negative = substrate turnover | actives 0.01% (n = 390,000) | AID 588456; also: potency is read from the fitted curve at half-maximal effect; % is scaled to controls: 0 for no effect and ±100 for the full control effect; nearly all actives have a fitted effect of over 50% in size
Target sequence (O89049 whole entry, looked up): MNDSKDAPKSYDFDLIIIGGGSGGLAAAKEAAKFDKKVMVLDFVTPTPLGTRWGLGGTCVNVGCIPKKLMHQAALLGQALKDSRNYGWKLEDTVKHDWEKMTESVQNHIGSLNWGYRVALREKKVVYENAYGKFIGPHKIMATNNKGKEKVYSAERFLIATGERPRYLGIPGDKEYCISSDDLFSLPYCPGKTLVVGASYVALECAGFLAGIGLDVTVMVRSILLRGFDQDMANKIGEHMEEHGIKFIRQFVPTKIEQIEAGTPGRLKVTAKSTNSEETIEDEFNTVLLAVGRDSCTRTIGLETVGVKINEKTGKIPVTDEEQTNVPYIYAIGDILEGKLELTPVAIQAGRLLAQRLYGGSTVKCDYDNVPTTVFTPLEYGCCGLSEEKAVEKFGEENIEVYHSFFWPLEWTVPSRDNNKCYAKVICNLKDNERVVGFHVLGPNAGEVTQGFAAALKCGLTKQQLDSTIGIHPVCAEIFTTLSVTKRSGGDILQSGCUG
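Rat TrxR1, dispensed at 90 nM, was prereduced with 400 uM NADPH (final) for 5 min at ~22 deg C, then incubated with compound 15 min before 400 uM selenite. A first-read NADPH fluorescence drop versus no-compound background flagged substrates.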
BRCA1 expr act: activators of BRCA1 expression. MCF7-BRCA1-FFLuc reporter, luminescence, 48 h; response scale: scaled: vehicle 0%, 10 µM genistein 100%. Potency, µM (doses to about 46.1 µM), inactives show top-dose activation, most hits filed as activators. actives 1.1% (n = 380,000). AID 624202; also: potency is read from the fitted curve at half-maximal effect; nearly all actives have a fitted effect of over 80% in size
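MCF7 cells carrying a BRCA1-firefly luciferase reporter (2000 cells/well, phenol-red free MEM) were attached for 2 h at 37 °C, then given compounds for 48 h. Luminescence was read 15 min after luciferase reagent; activity normalized to genistein (10 microM) and DMSO.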
rTrxR1 inhibitor: inhibitors of rat thioredoxin reductase 1; Potency, µM (top dose mostly 114 µM), for the others: top-dose activity change, negative = inhibition, usual class: inhibitors; AID 588453; O89049; recombinant rTrxR1, NADPH fluorescence consumption, selenite substrate; actives 1% (n = 390,000); also: potency is read from the fitted curve at half-maximal effect; % is scaled to controls: 0 for no effect and ±100 for the full control effect; nearly all actives have a fitted effect of over 65% in size
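Rat TrxR1 (90 nM in the dispensed reagent) was pre-reduced with 400 uM NADPH for 5 min at room temperature, then incubated with compound for 15 min. After 400 uM selenite was added, NADPH fluorescence (Ex 340/Em 450 nm) was followed for 8 min.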
Giardia kill: kills Giardia lamblia; Giardia lamblia trophozoite viability; activity change, % at 7.66 µM, hits read low; actives 0.15% (n = 340,000); in the data active = activity change below about -80%; inconclusive = between about -30% and that limit;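 also: parasites exposed to compound for two days anaerobically before the ATP read; % is scaled to controls: 0 for no effect and ±100 for the full control effect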
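Media and compound were dispensed first, then trophozoites at 100 cells/well; plates sat 48 hrs at 37 deg C without oxygen before ATP luminescence reagent was added and read after 15-30 min at room temperature.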
IL-2 act: IL-2 activation; activation, % (series mostly up to about 46 µM); actives 0.065% (n = 360,000); AID 652025; IL-2 activation reporter assay, cell-based qHTS; stimulated with anti-CD3/CD4/CD28 beads; in transgenic mouse T cells; in the data active = activation above about 50%; inconclusive = mostly about 30% to 49%; also: 0% is about no effect
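Unstimulated transgenic mouse T cells; 60-min compound exposure; bead-based TCR/CD4/CD28 stimulation; 18 h culture, 37 degrees C; dual fluorescence (EGFP, DsRed) plate cytometry.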
mIDH1 inhibitor: human IDH1 R132H inhibition; O75874; IDH1-R132H enzyme, NADPH consumption, diaphorase/resazurin fluorescence; Potency, µM (doses to about 76.6 µM), inactives show top-dose activity change, negative = inhibition, actives largely listed as inhibitors; actives 0.093% (n = 390,000); AID 602179; also: potency is read from the fitted curve at half-maximal effect; % is scaled to controls: 0 for no effect and ±100 for the full control effect; nearly all actives have a fitted effect of over 65% in size
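IDH1-R132H (0.5 ug/mL dispensed) in pH 7.5 Tris buffer was preincubated 30 min with compound, then given a substrate mix of 0.016 mM NADPH and 2 mM alpha-KG for 80 min at room temperature; remaining NADPH was read by diaphorase/resazurin fluorescence.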
Active calls of the source: *; ? = inconclusive; / = no result shown; [ ] = dose if it differs, or a comment. This is a sample that favours compounds with a hit; in the whole collection about 2.2% have one here. Unless noted, calls follow the shape of the dose curve; as a rule, active = well fitted curve in the direction sought with a large enough effect; inconclusive = small, poorly fitted or top-dose-only effect, or another doubt; inactive = no such curve, though single readings can be large; an effect the other way counts as inactive or inconclusive.

SMILES | TrxR1 substrate | BRCA1 expr act | rTrxR1 inhibitor | Giardia kill | IL-2 act | mIDH1 inhibitor
CC(C)(C)c1ccc(C(=O)C[n+]2ccc(Cl)c3ccc(Cl)cc32)cc1 | 8% | / | 6% | / | / | /
CCn1c(C)cc(/C=C2/SC(=O)N(C(C)C(=O)OC)C2=O)c1C (stereo not given) | -11% | 4.5µM* | -28% | -16 | 0 | 9%
CCS(=O)(=O)CCSc1nc2ccccc2o1 | 10% | 14% | 15% | 1 | 0 | -6%
CN(C)c1ccc(/C=C/c2cc(/C=C/c3ccc(N(C)C)cc3)c3ccccc3n2)cc1 | -1%[0.0914 µM] | -4% | 27% | / | / | /
Cn1c(C(=O)NCCC2=CCCCC2)cc2c(=O)n3ccccc3nc21 | 32%[57.1 µM] | 11µM* | 10%[57.1 µM] | -12 | 2 | -12%
Cc1ccc(OCC(=O)Nc2ccc(C)c(F)c2)c([N+](=O)[O-])n1 | -9%[57.1 µM] | 6.3µM* | 16% | ? | 2 | -2%
CN(C)S(=O)(=O)c1cccc(NC(=S)Nc2cccc3cnccc23)c1 | -5% | -63% | 40µM* | 6 | -1 | 9%
Cc1ccc(OCC(=O)c2ccc3c(c2)CCCC3)cc1C | 1% | 4.5µM* | -3% | -1 | 0 | 0%
O=C1C(=O)c2ccc(-c3ccccc3)cc2-c2ccccc21 | 10µM* | -103% | ? | -1 | -3 | 7%
Cc1nn(-c2ccccn2)c2nc(-c3cccs3)cc(C(=O)NCc3ccco3)c12 | 145% | 13% | -18% | -8 | 0 | -5%
Cc1onc(-c2ccccc2)c1C(=O)n1nnc2ccccc21 | 8%[57.1 µM] | -5% | ? | -6 | -1 | 2%
CC(=O)c1cc(-c2ccc(F)cc2)n(CC(=O)NC2CCCCCC2)c1C | -4%[57.1 µM] | / | 12%[57.1 µM] | / | / | -10%
CC(C)(C)NC(=O)NC(=O)COc1ccc(Br)cc1Br | -11% | 33% | 1% | -2 | -1 | 0%
COc1cccc(NC(=O)c2oc3ccccc3c2NC(C)=O)c1 | 2% | 3.5µM* | 21% | -14 | 0 | 4%
Cc1ccc(CONC(=O)c2ccc(Cl)cc2)cc1 | -3% | 8.9µM* | -1% | 5 | 1 | -6%
COC(=O)c1c(C)[nH]c(C=Nc2ccc(OC)cc2)c1C | -10% | -2% | -11% | 7 | 0 | 3%
CCOc1ccc(C(=O)Nc2cc(C)ccn2)cc1 | 2%[57.1 µM] | -36% | 18%[57.1 µM] | -88* | 1 | 3%
CC(=O)n1nc(-c2ccc(C)cc2)nc1NCc1ccco1 | 10%[57.1 µM] | 5µM* | 20%[57.1 µM] | -24 | 0 | 5%
Cc1cccc(OCC2=NS(=O)(=O)c3ccccc3N2)c1 | -6% | 11µM* | 0% | -5 | -3 | 5%
CCOC(=O)c1cnc2ccccc2c1Nc1cccc(C(=O)O)c1 | -3%[57.1 µM] | -6% | 20%[57.1 µM] | -24 | 80* | -6%
COc1ccc(NC(=O)NC23CC4CC(CC(C4)C2)C3)cc1OC | -5% | 10% | 8% | -16 | 1 | 4%
CN1/C(=C\C=C(C#N)C#N)C(C)(C)c2ccccc21 | -7% | -1% | -4% | 20 | 143* | -3%
CC(=O)Nc1nonc1-c1nnc(SCC(=O)N(C)c2ccccc2)n1C | 0% | / | 11% | / | / | -2%
COc1ccc(C(=O)Nc2ccccc2C(=O)N/N=C/c2cccc3ccccc23)cc1 | 12% | -69% | 35% | -95* | -4 | 2%
Cc1ccccc1/C=N/N1C(=O)CSC1=S | -5% | -15% | 35µM* | -24 | 0 | -1%
SMILES | TrxR1 substrate | BRCA1 expr act | rTrxR1 inhibitor | Giardia kill | IL-2 act | mIDH1 inhibitor
CCN(CC)S(=O)(=O)c1ccc2nc(NC(=O)c3cncc(Br)c3)sc2c1 | 0%[57.1 µM] | / | 2%[57.1 µM] | / | / | 14%
N/C(=N\OC(=O)c1ccccc1[N+](=O)[O-])c1ccccn1 | 5%[57.1 µM] | 5µM* | 24%[57.1 µM] | -12 | 0 | 3%
COC(=O)c1c(-c2cc(C)ccc2C)csc1NC(=O)C1CC=CCC1C(=O)O (stereo not given) | 7%[57.1 µM] | -5% | 4%[57.1 µM] | -10 | -3 | -3%
COc1ccc(CCCc2nnc(SCC(=O)Nc3ccc(C)cc3)o2)cc1 | -8% | / | -3% | / | / | -6%
Cn1cc(/C=C/c2ccc3ccccc3n2)c2ccccc21 | 0% | / | -13% | / | / | /
Cc1ccc(C2=NCCn3c2c2ccccc2[n+]3[O-])cc1 | -6% | 17% | -11% | -90* | 0 | -3%
COc1ccc(/C=C2\OC(=O)c3c(OC)cccc32)cc1OC | 27% | 10µM* | -30% | -20 | 0 | 3%
C/C(=N/NC(=O)c1ccccn1)c1ccc(O)cc1 | -3% | ? | -1% | -17 | -1 | 5%
COc1ccc(CCN2C(=O)c3[nH]nc(-c4ccccc4O)c3C2c2ccc(O)c(OC)c2)cc1 (stereo not given) | 3% | / | 17% | / | / | -7%
O=C1CCCC2=C1C(c1ccc(O)c(O)c1)Nc1ccc3ccccc3c12 (stereo not given) | 11% | -36% | ? | -5 | 0 | 5%
COc1cc(NC(=O)c2ccc([N+](=O)[O-])o2)ccc1NC(=O)c1ccco1 | 5% | 2% | 7% | -96* | 0 | -2%
COc1ccc2c(Cl)c(C(=O)NN)sc2c1 | 9% | -15% | 11% | 5 | -1 | 2%
COc1ccc(NC(=O)C2CCCN(c3nnc(C)c4c(C)n(-c5ccccc5)nc34)C2)cc1Cl (stereo not given) | 21% | / | 21% | / | / | -4%
C=CCNC1=C(Cl)C(=O)N(c2ccccc2Cl)C1=O | -6% | 7% | 25µM* | -2 | 4 | 1%
CSc1ccccc1C(=O)Nc1ccc2c(c1)CCC2 | -1% | 11µM* | 7% | 2 | 0 | 17%
CCCC[C@@H]1CCCO[C@@](C(=O)NCc2ccc(S(C)(=O)=O)cc2)(C(F)(F)F)C1 | -14% | / | 0% | 30 | / | /
COc1cc(-c2nn3c(-c4cc(-c5ccccc5)n[nH]4)nnc3s2)cc(OC)c1OC | 19%[0.0914 µM] | -12% | 22% | -9 | / | /
CC(C)(C)/C(O)=C/c1nc2ccccc2[nH]c1=O | 3%[57.1 µM] | 20% | 5%[57.1 µM] | -2 | 0 | 3%
